This passage reports cytotoxicity call results from the antibiotic and cytotoxicity screens of Wong et al. (2023).

Screen size: about 39,000 compounds; about 3,300 (8.5%) were called active. The list comes from a sample in which actives are over-represented; it also holds similar structures and randomly drawn compounds.

This assay relates to HepG2. Kind of assay: cytotoxicity call (relative viability < 0.9). The settings on record: 10 µM.
`NCc1cnc(Nc2ccccc2)nc1`: the cytotoxicity call was “inactive”.
To `Cc1noc(C)c1NC(=O)N[C@H]1C=C[C@@H](CC(=O)NCCCN(C)C)O[C@H]1CO` belongs “inactive”; to `CCOC(=O)Nc1nc2ccccc2[nH]1`, “inactive”; to `Cc1ccc(S(=O)(=O)Nc2ccc3c(c2)C(=O)N([C@@H](C)CO)C[C@H](C)[C@@H](CN(C)C(=O)NC2CCCCC2)OCCCC[C@@H](C)O3)cc1`, “inactive”.
To `NC[C@H]1CN(Cc2ccc(F)cc2)CCO1` belongs “inactive”; to `C[C@H]1CN([C@@H](C)CO)C(=O)Cc2cc(NC(=O)c3ccncc3)ccc2O[C@@H]1CN(C)S(=O)(=O)c1ccccc1`, “inactive”.
Next, `C[C@H](CO)N1C[C@H](C)[C@H](CN(C)S(=O)(=O)c2cn(C)cn2)Oc2cc(C3=CCCCC3)ccc2S1(=O)=O`: “inactive”.
In the case of `C[C@@H]1CN([C@H](C)CO)C(=O)c2cccc(NC(=O)NC3CCCCC3)c2O[C@@H]1CN(C)Cc1ccc(C(F)(F)F)cc1`, the cytotoxicity call is “active”.
To `COc1ccc(CN(C)C[C@@H]2OCCCC[C@H](C)Oc3ccc(NC(=O)Nc4ccc(OC)cc4)cc3C(=O)N([C@@H](C)CO)C[C@H]2C)cc1` belongs “active”; to `COc1ccc(CN(C)C[C@H]2OCCCC[C@@H](C)Oc3ccc(NS(=O)(=O)c4ccc(Cl)cc4)cc3C(=O)N([C@@H](C)CO)C[C@H]2C)cc1`, “active”; to `C[C@@H]1CN([C@H](C)CO)C(=O)CCCn2nncc2CO[C@@H]1CN(C)C(=O)CCCN(C)C`, “inactive”.
To `C[C@H]1CN([C@@H](C)CO)C(=O)c2cccc(NC(=O)CCCCCC(=O)Nc3ccccc3N)c2O[C@@H]1CN(C)CC1CCCCC1` belongs “active”; to `C[C@H]1CCCCO[C@H](CN(C)Cc2ccc(C(F)(F)F)cc2)[C@@H](C)CN([C@@H](C)CO)C(=O)c2cc(NC(=O)c3ccncc3)ccc2O1`, “inactive”.
Take `CC(C)(O)c1ccccc1CCC(SCC1(CC(=O)[O-])CC1)c1cccc(C=Cc2ccc3ccc(Cl)cc3n2)c1.[Na+]` (stereo unspecified): the cytotoxicity call was “inactive”.
Next, `C=CCn1c(N2CCN(c3ccc(OC)cc3)CC2)nc2c1c(=O)n(C)c(=O)n2C`: “inactive”; `CN(C(=O)c1ccc(Cl)c(N2C(=O)CCS2(=O)=O)c1)[C@H]1CCS(=O)(=O)C1`: “inactive”; `C[C@H](CO)N1C[C@H](C)[C@@H](CN(C)Cc2ccc(Oc3ccccc3)cc2)Oc2ccc(NC(=O)Nc3ccc(F)cc3)cc2C1=O`: “inactive”.
To `C[C@@H]1CN([C@@H](C)CO)C(=O)c2cc(NC(=O)NC3CCCCC3)ccc2O[C@@H](C)CCCCO[C@H]1CN(C)Cc1ccncc1` belongs “inactive”; to `O=C(N[C@@H]1CC[C@H](CCn2cc(C3(O)CCCC3)nn2)O[C@H]1CO)C1CCOCC1`, “inactive”.
To `COC(=O)c1c2oc(c1C(=O)OC)C(=O)N[C@H](Cc1ccccc1)Cn1cc(nn1)CNC(=O)[C@@H](Cc1ccccc1)NC(=O)N[C@@H](CO)CC2` belongs “inactive”; to `C[C@H]1CN([C@@H](C)CO)C(=O)Cc2cc(NC(=O)Nc3cccc4ccccc34)ccc2O[C@H]1CN(C)CC1CCCCC1`, “active”.
Consider `C[C@@H]1CCCCO[C@H](CN(C)C(=O)Nc2cccc3ccccc23)[C@H](C)CN([C@H](C)CO)C(=O)c2cc(NS(=O)(=O)c3ccc(Cl)cc3)ccc2O1`, for which the cytotoxicity call was “active”.
Next, `Cc1noc(C)c1NC(=O)Nc1ccc2c(c1)C(=O)N([C@@H](C)CO)C[C@@H](C)[C@@H](CN(C)Cc1ccc3c(c1)OCO3)OCCCC[C@@H](C)O2`: “inactive”; `C[C@H]1CN([C@@H](C)CO)C(=O)c2cc(NC(=O)Cc3ccccc3)ccc2O[C@@H]1CN(C)Cc1ccc(Cl)c(Cl)c1`: “inactive”; `CO[C@@H](CN(C)S(=O)(=O)c1cccc(Cl)c1)[C@@H](C)CN([C@@H](C)CO)S(=O)(=O)c1cccc(Cl)c1`: “inactive”.
To `COc1ccccc1CNC(=O)C[C@H]1C[C@@H]2c3cc(NC(=O)Nc4ccc(C(F)(F)F)cc4)ccc3O[C@@H]2[C@@H](CO)O1` belongs “inactive”.
To `O=C(O)c1ccc(/C2=C3\C=CC(=N3)/C(c3ccc(C(=O)O)cc3)=c3/cc/c4[n]3[Mn+][n]3c2ccc3/C(c2ccc(C(=O)O)cc2)=C2/C=CC(=N2)\C=4c2ccc(C(=O)O)cc2)cc1` belongs “inactive”; to `C[C@@H]1CN([C@@H](C)CO)C(=O)c2cc(NS(=O)(=O)c3ccc(F)cc3)ccc2O[C@@H](C)CCCCO[C@H]1CN(C)C(=O)Nc1cccc2ccccc12`, “inactive”.
Take `COc1ccc(NC(=O)N(C)C[C@@H]2OCCCC[C@@H](C)Oc3ccc(NC(=O)NC(C)C)cc3C(=O)N([C@H](C)CO)C[C@H]2C)cc1`: the cytotoxicity call was “inactive”.
Next, `COc1ccc(NC(=O)Nc2ccc3c(c2)C(=O)N([C@@H](C)CO)C[C@H](C)[C@H](CN(C)Cc2ccc(C(F)(F)F)cc2)O3)cc1`: “inactive”.
Next, `COc1ccc(S(=O)(=O)Nc2ccc3c(c2)CC(=O)N([C@H](C)CO)C[C@H](C)[C@H](CN(C)S(=O)(=O)c2ccc(OC)cc2)O3)cc1`: “inactive”; `Cc1noc(C)c1NC(=O)Nc1ccc2c(c1)C(=O)N([C@@H](C)CO)C[C@@H](C)[C@H](CN(C)Cc1ccc(Cl)c(Cl)c1)O2`: “inactive”.
To `C[C@@H]1CCCCO[C@@H](CN(C)CC2CC2)[C@H](C)CN([C@H](C)CO)C(=O)c2cc(NC(=O)Nc3ccc4c(c3)OCO4)ccc2O1` belongs “inactive”.
`Cn1cnc(S(=O)(=O)N[C@H]2CC[C@H](CC(=O)NCC3CC3)O[C@@H]2CO)c1`: the cytotoxicity call was “inactive”.
Take `C[C@H](CO)N1C[C@H](C)[C@H](CN(C)S(=O)(=O)c2ccc(Cl)cc2)Oc2ccc(N(C)C)cc2CC1=O`: the cytotoxicity call was “active”.
As for `C[C@H]1CCCCO[C@H](CN(C)C(=O)Nc2ccc(F)cc2)[C@@H](C)CN([C@@H](C)CO)C(=O)c2cc(NC(=O)c3ccncc3)ccc2O1`, the cytotoxicity call was “inactive”.
Consider `N=C1CCCN1Cc1[nH]c(=O)[nH]c(=O)c1Cl`, for which the cytotoxicity call was “inactive”.
To `C[C@H](CO)N1C[C@H](C)[C@@H](CN(C)C(=O)Nc2cccc3ccccc23)Oc2ccc(NC(=O)C3CCCCC3)cc2C1=O` belongs “inactive”.
With `COc1ccc(COC[C@]23Oc4ccccc4[C@H]([C@H]2CO[Si](C)(C)C(C)(C)C)N(C(=O)CC(C)=O)C(=O)N3C)cc1`, the cytotoxicity call is “inactive”.
As for `C[C@@H]1CN([C@@H](C)CO)C(=O)c2cc(NC(=O)Nc3ccccc3)ccc2O[C@@H](C)CCCCO[C@@H]1CN(C)S(=O)(=O)c1cccs1`, the cytotoxicity call was “inactive”.
To `C[C@@H]1CCCCO[C@@H](CN(C)C(=O)Nc2cccc3ccccc23)[C@H](C)CN([C@@H](C)CO)C(=O)c2cc(NS(=O)(=O)c3ccc(Cl)cc3)ccc2O1` belongs “inactive”; to `CN1C(=O)c2cc(NC(=O)c3cccs3)ccc2OC[C@@H]2O[C@H](CC(=O)NCC(F)(F)F)CC[C@@H]21`, “inactive”.
To `CCOC(=O)CCCCCC(=O)Nc1ccc2c(c1)C(=O)N([C@H](C)CO)C[C@@H](C)[C@@H](CN(C)S(=O)(=O)c1ccc(C)cc1)OCCCC[C@H](C)O2` belongs “inactive”; to `C[C@@H]1CCCCO[C@H](CN(C)S(=O)(=O)c2ccccc2)[C@@H](C)CN([C@@H](C)CO)C(=O)c2cc(NC(=O)Nc3ccc(C(F)(F)F)cc3)ccc2O1`, “inactive”; to `O=C(C[C@@H]1C[C@@H]2c3cc(NC(=O)c4ccc5c(c4)OCO5)ccc3O[C@@H]2[C@H](CO)O1)NCCc1ccccc1`, “active”.
To `NCC[C@H]1CC[C@H](NC(=O)C2CC2)[C@H](CO)O1` belongs “inactive”; to `C[C@H]1CCCCO[C@@H](CN(C)C(=O)NC2CCCCC2)[C@@H](C)CN([C@@H](C)CO)C(=O)c2cc(NC(=O)Cc3ccccc3)ccc2O1`, “inactive”; to `C[C@@H]1CCCCO[C@@H](CN(C)C)[C@H](C)CN([C@H](C)CO)C(=O)c2cc(NC(=O)Nc3cccc4ccccc34)ccc2O1`, “inactive”.
As for `C[C@@H]1CN([C@@H](C)CO)C(=O)c2cc(NC(=O)Nc3ccc(C(F)(F)F)cc3)ccc2O[C@H]1CN(C)Cc1ccc(Oc2ccccc2)cc1`, the cytotoxicity call is “active”.
To `C[C@@H]1CCCCO[C@@H](CN(C)Cc2ccc(C(=O)O)cc2)[C@@H](C)CN([C@H](C)CO)C(=O)c2cc(NS(=O)(=O)c3cccs3)ccc2O1` belongs “inactive”; to `C[C@H]1CN([C@@H](C)CO)C(=O)Cc2cc(NC(=O)Nc3ccc(C(F)(F)F)cc3)ccc2O[C@H]1CN(C)C(=O)NC1CCCCC1`, “inactive”.
For the compound `C[C@@H]1CN([C@H](C)CO)C(=O)c2cccc(NC(=O)NC3CCCCC3)c2O[C@H]1CN(C)S(=O)(=O)c1cn(C)cn1`, the cytotoxicity call was “inactive”.
To `CNC(=O)C[C@H]1CC[C@H]2[C@@H](COC[C@@H](O)CN2C(=O)Nc2ccc3c(c2)OCO3)O1` belongs “inactive”.
To `C[C@H]1CN([C@@H](C)CO)C(=O)c2cccc(NC(=O)Nc3ccc(C(F)(F)F)cc3)c2O[C@@H]1CN(C)CC1CCCCC1` belongs “active”; to `C[C@@H]1CN([C@@H](C)CO)C(=O)c2cc(NC(=O)C3CC3)ccc2O[C@H]1CN(C)S(=O)(=O)c1ccc(Cl)cc1`, “inactive”.
To `COc1ccc2c3c([nH]c2c1)[C@@H](CO)N(CC1CCCCC1)C[C@]13CN(C1)C(=O)Nc1cccc(c1)F` belongs “inactive”; to `C[C@H](CO)N1C[C@H](C)[C@@H](CN(C)Cc2ccccc2)OCCCC[C@H](C)Oc2ccc(NC(=O)Nc3ccc(C(F)(F)F)cc3)cc2C1=O`, “active”; to `C[C@H](CO)N1C[C@H](C)[C@H](CN(C)Cc2ccc3c(c2)OCO3)OCCCC[C@H](C)Oc2ccc(NC(=O)Nc3cccc4ccccc34)cc2C1=O`, “active”.
For `C[C@@H]1CN([C@H](C)CO)C(=O)c2c(c3ccccc3n2C)-c2ccccc2CO[C@@H]1CN(C)C(=O)Nc1cccc(C(F)(F)F)c1`, the cytotoxicity call was “active”.
Turning to `COc1ccc(S(=O)(=O)Nc2ccc3c(c2)C(=O)N([C@@H](C)CO)C[C@H](C)[C@@H](CN(C)Cc2ccc(Oc4ccccc4)cc2)O3)cc1`, the cytotoxicity call was “inactive”.
`C[C@@H]1CCCCO[C@H](CN(C)S(=O)(=O)c2cccs2)[C@H](C)CN([C@H](C)CO)C(=O)c2cc(NC(=O)Cc3ccccc3)ccc2O1`: the cytotoxicity call was “inactive”.
Next, `C[C@H](NC(=O)C[C@H]1C[C@@H]2c3cc(NC(=O)Nc4ccc(C(F)(F)F)cc4)ccc3O[C@@H]2[C@H](CO)O1)c1ccccc1`: “inactive”; `CC(C)NC(=O)N(C)C[C@H]1Oc2cc(C#Cc3ccccn3)ccc2S(=O)(=O)N([C@H](C)CO)C[C@@H]1C`: “inactive”.
To `CC(C)NC(=O)[C@@H]1c2ccccc2C(=O)N(Cc2cc(C(F)(F)F)cc(C(F)(F)F)c2)[C@H]1c1ccc(CO)cc1` belongs “inactive”; to `C=CC[C@H](CC(=O)NCCO)C(=O)N[C@H](COC(=O)[C@@H](CC=C)CC(=O)OC(C)(C)C)c1ccccc1`, “inactive”; to `CC(C)(O)C#Cc1cccc(-c2nc(C(=O)NCCCN3CCOCC3)cc3c2[C@@H](CCO)N(S(=O)C(C)(C)C)C3)c1` (stereo partly specified), “inactive”.
